Hits are enriched below; roughly 12% of the tested compounds scored in any of these assays.
Pf growth 96h = Primary qHTS for delayed death inhibitors of the malarial parasite plastid, 96 hour incubation | P. falciparum luciferase reporter growth, 96 h | Potency, µM (titrated, usually from 28.7 µM), for inactives: at the top dose activity change, negative = inhibition, most hits filed as inhibitors | 6.9% of 320,000 active; further: on the % scale 0 is the no-effect control and ±100 the full control effect
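Compounds incubated with erythrocytes infected by luciferase-expressing P. falciparum (2% hematocrit, 0.05% parasitemia final) for 96 hours, 37 C in 5% CO2. Growth inhibition scored as decreased luciferase luminescence.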
NS1 function inh = qHTS Assay for Inhibitors of Influenza NS1 Protein Function | Potency, µM (top dose mostly 46.1 µM), for inactives: at the highest dose activity, positive = more growth | 0.4% of 270,000 active; calls by dose curve; further: actives are rising curves; nearly all actives have a fitted effect of over 50% in size
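OD600 was taken as the measure of yeast growth restored by compound in an NS1-expressing S. cerevisiae strain. Cells had been washed out of glucose medium and diluted 1:100 into galactose -URA medium, pH 6.0.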
Pf growth 48h = Primary qHTS for delayed death inhibitors of the malarial parasite plastid, 48 hour incubation | P. falciparum luciferase growth in erythrocytes, 48 h | Potency, µM (doses to about 28.7 µM), for inactives: at the highest dose activity change, negative = inhibition, hits mostly inhibitors | 5.9% of 310,000 active | AID 504832, 2011; further: on the % scale 0 is the no-effect control and ±100 the full control effect
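In quantitative HTS format, infected erythrocytes bearing luciferase-reporter parasites were treated for a single generation at 37 C. Luminescence after adding detection reagent served as the growth measure.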
HCV inh = qHTS Assay for Inhibitors of Hepatitis C Virus (HCV); Huh7.5.1 HCVcc-Cre infection, luciferase reporter, 44 h; Potency, µM (series often up to 41.8 µM), inactives show at the highest dose activity change, negative = inhibition, hits mostly inhibitors; 3.4% of 340,000 active; AID 651820, 2012; further: on the % scale 0 is the no-effect control and ±100 the full control effect
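HCVcc-Cre virus at an moi near 0.5 was added right after compound to cells cultured 4 h from seeding (1,000 cells/well). Luciferase activity was determined 44 h later, 15 min after substrate addition at RT.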
AMA1 RON2 block = qHTS for Inhibitors of AMA1-RON; Towards Development of Antimalarial Drug Lead: Primary Screen; Plasmodium falciparum AMA1 (3D7) - RON2 peptide interaction; AID 720542, 2013; AlphaScreen AMA1-biotinylated RON2 peptide binding; Potency, µM (doses to about 58.2 µM), for the others: top-dose activity change, negative = inhibition, most hits filed as inhibitors; 0.2% of 360,000 active;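 further: 0% = vehicle wells and -100% = peptide control; nearly all actives have a fitted effect of over 45% in size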
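AMA1 (3D7) with his tag at 25 nM final met compounds first, then biotinylated RON2 peptide at 25 nM; detection used donor plus acceptor beads, 10 µg/mL apiece, read by AlphaScreen after 30 min at room temperature.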
SARS PLpro yeast = qHTS of Yeast-based Assay for SARS-CoV PLP; AID 485353, 2010; Potency, µM (series often up to 32.9 µM), for the others: at the top dose activity, positive = growth rescue, actives largely listed as activators; 0.19% of 330,000 active; S. cerevisiae expressing SARS-CoV PLpro, growth rescue; calls by dose curve; further: 0% is about no effect; nearly all actives have a fitted effect of over 55% in size
The depositor's hits bear a star; [ ] = another dose, or the depositor's remark. Unless noted, the call rests on the fitted dose curve; in most records, active means well fitted curve in the direction sought with a large enough effect; inconclusive means small, poorly fitted or top-dose-only effect, or another doubt; inactive means no such curve, though single readings can be large; an effect the other way counts as inactive or inconclusive. Potency means the concentration at half of the fitted maximal effect.

`CN(C)c1nc(NC(C)(C)C)nc(SCC(=O)Nc2ccccc2)n1` gave Pf growth 96h -4.2%, Pf growth 48h 14.7µM*, HCV inh inconclusive, AMA1 RON2 block -8.2% and SARS PLpro yeast -1.6%.
`Cc1ccc(C2=NN(CC(=O)O)C(=O)CC2)cc1` gave Pf growth 96h 0.0%, NS1 function inh 1.0%, HCV inh 10.5%, AMA1 RON2 block -2.2% and SARS PLpro yeast 0.0%.
`O=C(O)c1cccc(N/N=C/C2=C(Cl)c3cc(Cl)ccc3SC2)c1` gave Pf growth 96h 8.28µM*, Pf growth 48h inactive, HCV inh 13.4%, AMA1 RON2 block 0.7% and SARS PLpro yeast -4.0%.
CCn1c(SCC(=O)Nc2nc(-c3ccccc3)cs2)nnc1-c1ccccc1O was read as NS1 function inh -130.7%, Pf growth 48h inconclusive, HCV inh 11.2µM*, AMA1 RON2 block 34.1% and SARS PLpro yeast 0.6%.
For COC(=O)C(Cc1c[nH]c2ccccc12)NC(=O)c1cccs1 (centres undefined) the results were Pf growth 96h -5.7%, NS1 function inh -0.1%, Pf growth 48h 128.8%, HCV inh -5.9%, AMA1 RON2 block -7.7% and SARS PLpro yeast -3.0%.
For COc1ccc(F)cc1S(=O)(=O)NCC1CCCO1 (centres undefined) the results were Pf growth 96h inconclusive, NS1 function inh 1.0%, Pf growth 48h -11.3%, HCV inh 3.7%, AMA1 RON2 block 1.2% and SARS PLpro yeast -0.9%.
Screening CN1CCC(CO)(Cc2ccccc2)CC1 returned Pf growth 96h 3.7µM*, NS1 function inh 2.2%, Pf growth 48h 35.1%, HCV inh 15.9%, AMA1 RON2 block -10.8% and SARS PLpro yeast -0.3%.
Screening CN(C)CCN(C(=O)c1ccc2c(c1)OCCO2)c1nc2ccc(Cl)cc2s1 returned Pf growth 96h inconclusive, Pf growth 48h 46.2%, HCV inh inconclusive, AMA1 RON2 block 0.0% and SARS PLpro yeast 0.2%.
Screening COc1cc2c(cc1OC)C1=C(C#N)COCN1CC2 returned Pf growth 96h 3.7µM*, NS1 function inh 12.6%, Pf growth 48h inconclusive, HCV inh -9.8%, AMA1 RON2 block 0.0% and SARS PLpro yeast 2.4%.
For Cc1ccc(S(=O)(=O)N(C)C)cc1-n1c(SCC(=O)Nc2ccccc2)nc2ccccc2c1=O the results were Pf growth 96h inconclusive, NS1 function inh inconclusive, Pf growth 48h inconclusive, HCV inh inconclusive, AMA1 RON2 block -1.9% and SARS PLpro yeast -5.5%.
O=C(CCNC(=O)c1ccccc1Cl)Nc1cccc(S(=O)(=O)N2CCCC2)c1 was read as Pf growth 96h inconclusive, Pf growth 48h inconclusive, HCV inh -4.6%, AMA1 RON2 block -5.3% and SARS PLpro yeast -2.1%.
For N#C/C(=C\C=C\c1ccccc1)C(=O)N1CCCC1 the results were Pf growth 96h inconclusive, NS1 function inh 3.1%, Pf growth 48h 7.38µM*, HCV inh 9.1%, AMA1 RON2 block -1.5% and SARS PLpro yeast -6.4%.
For CN(Cc1ccc(OC(F)F)cc1)C(=O)c1cccc(S(=O)(=O)N2CCN(Cc3ccccc3)CC2)c1 the results were HCV inh 5.62µM* and AMA1 RON2 block 23.0%.
`COc1cccc(CN(C)CC2CCCN(CCc3ccccc3C)C2)c1` (centres undefined) gave Pf growth 96h inconclusive, NS1 function inh -5.9%, Pf growth 48h 5.0%, HCV inh 11.2µM*, AMA1 RON2 block -5.4% and SARS PLpro yeast -1.5%.
For Cc1c(NC(=O)Oc2ccccc2)sc(=S)n1C the results were Pf growth 96h -26.6%, NS1 function inh 2.3%, HCV inh 27.2%, AMA1 RON2 block -1.6% and SARS PLpro yeast -2.6%.
`COc1ccc(CCNC(=O)c2cc3c(=O)n4ccccc4nc3n(Cc3ccco3)c2=N)cc1OC` gave Pf growth 96h -102.1%, NS1 function inh 10.6%, Pf growth 48h -5.7%, HCV inh 2.24µM*, AMA1 RON2 block -3.9% and SARS PLpro yeast -3.8%.
`Cc1csc(SCC(=O)Nc2cc(C(C)(C)C)nn2-c2ccccc2)n1` gave Pf growth 96h inconclusive, NS1 function inh -16.0%, Pf growth 48h 7.38µM*, HCV inh inconclusive, AMA1 RON2 block -6.7% and SARS PLpro yeast -1.7%.
`COC(=O)CCCC1=CC2=CC(=O)C(C)(OC(=O)c3cccs3)C(=O)C2=CN1C1CCCC1` (centres undefined) gave Pf growth 96h inconclusive, NS1 function inh -2.1%, Pf growth 48h inconclusive, HCV inh 4.1%, AMA1 RON2 block -8.6% and SARS PLpro yeast 4.8%.
`CC1CCCCC1NC(=S)Nc1ccc(SC(F)F)cc1` (centres undefined) gave NS1 function inh -140.0%, Pf growth 48h -77.0%, HCV inh 11.2µM*, AMA1 RON2 block -7.7% and SARS PLpro yeast -27.6%.
For COc1ccc(C(c2nnnn2C2CCCC2)N2CCN(C3CCCC3)CC2)cc1OC (centres undefined) the results were Pf growth 96h inconclusive, NS1 function inh 0.4%, Pf growth 48h 5.6%, HCV inh -4.3%, AMA1 RON2 block -9.0% and SARS PLpro yeast 6.9%.
`CCOC(=O)c1ccc(Nc2sc(C(=O)c3cccc([N+](=O)[O-])c3)c(N)c2C#N)cc1` gave Pf growth 96h 30.6%, NS1 function inh 1.1%, Pf growth 48h 40.2%, HCV inh inconclusive, AMA1 RON2 block 5.6% and SARS PLpro yeast 1.6%.
`CC(C)C(C)NC(=O)COC(=O)c1cc(S(=O)(=O)N(C)C)ccc1N1CCCC1` (centres undefined) gave Pf growth 96h 2.7%, Pf growth 48h inconclusive and SARS PLpro yeast -0.2%.
`O=C(NC(=S)N1CCN(c2ccc(F)cc2)CC1)c1ccccc1` gave AMA1 RON2 block 107.3%.
Screening CC(=O)NC(CC(=O)NCCc1ccccc1)c1ccccc1 (centres undefined) returned Pf growth 96h -11.1%, NS1 function inh 5.3%, Pf growth 48h 13.8%, HCV inh 0.4%, AMA1 RON2 block -12.2% and SARS PLpro yeast -3.0%.

Screening results as filed in PubChem BioAssay.
